The panel holds about 83,000 compounds, 20% with a hit somewhere; the sample as a whole holds those more often.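 Values shown are percent growth following 48 h exposure of cells in 96-well plates to a single concentration of compound; below 10 was considered active.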 Calls of active or inactive are those of the source.
Columns and labels:
Experiment in all cases: NCI-60 one-dose screen, 48 h (100 = growth as untreated, 0 = no growth, -100 = all killed)
Conditions in all cases: 10 µM unless noted
[1] = system: DU-145 prostate
[2] = system: K-562 leukemia
[3] = system: MALME-3M melanoma
[4] = system: MDA-MB-231 breast
[5] = system: SF-268 CNS
[6] = system: SF-295 CNS
[7] = system: SF-539 CNS
[8] = system: M14 melanoma

Measured: growth

CO/C=C/C(=O)c1cc2cnc3c(=N)cc(NC(=O)C(C)C)c([nH]1)c23
active: [1] 4.45% | [2] 3.9% | [3] -77.5% | [4] -31% | [5] -47.4% | [6] -51.6% | [7] -57% | [8] -61.3%

ClCc1ccc(-c2ccc(Cn3cnc4nc(Cl)nc(Cl)c43)cc2)cc1
active: [1] -50% | [2] -14.4% | [3] -32.8% | [4] -21.4% | [5] 1.27% | [6] -62.5% | [7] -45%
inactive: [8] 13.1%

COc1ccc2c(CCC(c3ccccc3)c3ccccc3)c3[n+](cc2c1OC)CCc1cc2c(cc1-3)OCO2
inactive: [1] 18.5% | [5] 19.8% | [7] 13.6%
active: [2] 6.12% | [3] -7.17% | [4] -28.7% | [6] -15.8% | [8] 2.51%

Cc1ccccc1Nc1nc2nonc2nc1Nc1cccc(C)c1C
inactive: [1] 71.9% | [2] 39.5% | [3] 78.6% | [4] 72.7% | [5] 72.8% | [6] 41.5% | [7] 88.1% | [8] 58.4%

CC(C)C1CCC(C)C(C2(C#N)C(N)=NC(N)=C2C#N)C1=O (stereo not drawn)
inactive: [1] 102% | [2] 98.7% | [3] 92.3% | [4] 95.8% | [5] 97.3% | [6] 103% | [7] 97.7% | [8] 96.1%

O=C(N/N=C/c1ccc(Cl)cc1)c1cc(-c2cc3ccccc3o2)nn1-c1ccccc1
inactive: [1] 87% | [2] 91.1% | [3] 105% | [4] 92.5% | [5] 108% | [6] 107% | [7] 84.9% | [8] 99.3%

COc1ccc(-c2cc3c(oc2=O)-c2ccccc2OC3OC(C)=O)cc1 (stereo not drawn)
inactive: [1] 107% | [2] 62.5% | [3] 107% | [4] 85.7% | [5] 108% | [6] 97.9% | [7] 101% | [8] 101%

COC(=O)CC[C@@H](C)[C@H]1CC[C@H]2C3CC[C@@H]4C[C@@H]5CC[C@]4(C)[C@@]3(O5)[C@H](Br)[C@@H](Br)[C@]12C (stereo partly drawn)
inactive: [1] 101% | [2] 78.2% | [3] 103% | [4] 99.4% | [5] 91.2% | [6] 99.3% | [7] 103% | [8] 90.6%

COc1cc2c(cc1OCCCCCN1CCN(c3ncnc4ccccc34)CC1)N=CC1CCCN1C2=O (stereo not drawn)
active: [1] -20.8% | [2] 5.44% | [3] -59% | [4] -26.6% | [5] -0.231% | [6] -39.7% | [7] -77.3% | [8] -66.9%

O=C1CC(c2ccc3c(c2)OCO3)c2ncn(-c3ccc(Cl)cc3)c2N1 (stereo not drawn)
inactive: [1] 18.3% | [2] 14.3% | [3] 62.6% | [4] 44.3% | [5] 44.4% | [6] 70.8%
active: [7] 1.25% | [8] -2.01%

C=C1C(=O)O[C@H]2[C@H]1CC/C(CNC(=O)c1cc3cc(OC)ccc3[nH]1)=C\CC[C@@]1(C)O[C@@H]21
active: [1] -92% | [2] -3.44% | [3] -61.6% | [4] -55.5% | [5] -39.3% | [7] -60.6% | [8] -42.4%
inactive: [6] 37.6%

CCCCCCCC(=O)SCC/C=C/[C@@H]1CC(=O)NCc2cccc(n2)C2=N[C@@](C)(CS2)C(=O)N[C@@H](C(C)C)C(=O)N1
active: [3] 2.46% | [6] -1.52%
inactive: [1] 28.9% | [2] 16% | [4] 21.9% | [5] 53.6% | [7] 48.6% | [8] 35.6%

C=C1C[C@H](O)[C@H](Br)C(C)(C)[C@@]12CCC(C)=C(Cl)C2
active: [6] -3.01% | [8] -19.7%
inactive: [1] 22.7% | [2] 12.3% | [3] 38.5% | [4] 22.4% | [5] 30.9% | [7] 34%

Cc1ccsc1C(NC(=O)c1ccccc1)c1cc(Cl)c2cccnc2c1O (stereo not drawn)
active: [6] 1.35%
inactive: [1] 41.2% | [2] 10.4% | [3] 47.4% | [4] 37.8% | [5] 31.6% | [7] 18.7% | [8] 12.3%

COc1cc(-c2nc(C(=O)NCC(=O)O)nn2-c2ccc(Cl)cc2)cc(OC)c1OC
inactive: [1] 111% | [2] 89.4% | [3] 111% | [4] 106% | [5] 108% | [6] 95.2% | [7] 102% | [8] 98.5%

COc1ccc(C2CC(=O)c3c(O)c(OC)c(OC)c(OC)c3O2)cc1O (stereo not drawn)
inactive: [1] 18.2% | [2] 11.6% | [3] 57.5% | [4] 17.1% | [5] 44.6%
active: [6] 6.54% | [7] -13% | [8] 7.68%

CC1(C)NC(=O)c2[nH]c3c(Cl)c(Cl)ccc3c2C1C#N (stereo not drawn)
inactive: [1] 92.9% | [2] 69.2% | [3] 99.7% | [4] 91.2% | [5] 94.8% | [6] 59.3% | [7] 85.4% | [8] 106%

C=CC[n+]1c(/C=C2\Sc3ccccc3N2C)sc(-c2ccccc2)c1-c1ccccc1
active: [2] 7.28% | [3] 4.72% | [6] -17.1%
inactive: [1] 23.4% | [4] 31.4% | [5] 32.9% | [7] 20.3% | [8] 19.7%

COc1ccc2c(CCCCC(c3ccccc3)c3ccccc3)c3[n+](cc2c1OC)CCc1cc2c(cc1-3)OCO2
active: [1] -80% | [2] -7.74% | [3] -80.9% | [4] -75.1% | [5] -60.7% | [6] -84.2% | [7] -64.5% | [8] -76.1%

c1cc[n+](Cc2c3ccccc3cc3c2ccc2ccccc23)cc1
active: [3] -23.5% | [5] 7.4% | [6] 4.38%
inactive: [1] 57.2% | [2] 16.4% | [4] 72.1% | [7] 13.6% | [8] 62.3%

N#Cc1c(NC(=O)c2ccco2)[n+]([O-])c2cc(F)c(F)cc2[n+]1[O-]
inactive: [1] 76.1% | [2] 56.6% | [3] 116% | [4] 96.7% | [5] 89.7% | [6] 106% | [7] 74.8% | [8] 112%

CC(CCCC(=O)O)c1ccoc1 (stereo not drawn)
inactive: [1] 103% | [2] 103% | [3] 96.8% | [4] 109% | [5] 95.8% | [6] 95.4% | [7] 102% | [8] 97.2%

N#CC1(C#N)C(c2cccs2)NC(c2cccs2)C1(C#N)C#N (stereo not drawn)
inactive: [1] 102% | [2] 95.8% | [3] 99.2% | [4] 104% | [5] 98.1% | [6] 95.6% | [7] 97.6% | [8] 102%

Cc1sc2c(c1C)c(=O)nc1c(-c3nc(-c4ccccc4)cs3)n[nH]n12
inactive: [1] 104% | [2] 94.5% | [3] 98.1% | [4] 93.3% | [5] 96.2% | [6] 88.7% | [7] 96.3% | [8] 96.2%

CC1(O)CCC2CC3OC3(C)CCC3OC3(C)C(O)CC1C2(C)C (stereo not drawn)
inactive: [1] 105% | [2] 119% | [3] 113% | [4] 122% | [5] 113% | [6] 52% | [7] 116% | [8] 114%

Nc1c2c(c(O)c3c1=C(CO)C=N3)=NCCS2=O (stereo not drawn)
active: [1] -95.1% | [2] -7.83% | [3] -97.8% | [4] 1.89% | [5] -38.2% | [6] -95.8% | [7] -88.8% | [8] -85.2%

O=C(Cc1ccccc1)Nc1nnc(NC2CCN(c3nnc(NC(=O)Cc4ccccc4)s3)CC2)s1
inactive: [1] 91.7% | [2] 87.9% | [3] 82.8% | [4] 77.5% | [5] 91.1% | [6] 56.8% | [7] 93.5% | [8] 85.2%

CCC1(/C=N/NC(N)=S)NC(=O)NC1=O (stereo not drawn)
inactive: [1] 112% | [2] 109% | [3] 107% | [4] 102% | [5] 106% | [6] 107% | [7] 109% | [8] 103%

Nc1c2c(c(O)c3c1=C(CO)C=N3)=NCCS2
active: [1] -93% | [2] -33.1% | [3] -96.6% | [4] 2.38% | [5] -47.9% | [6] -94.5% | [7] -95.8% | [8] -89.7%

COc1ccc2c(CCc3ccc(Cl)cc3)c3[n+](cc2c1OC)CCc1cc2c(cc1-3)OCO2
inactive: [1] 67.5% | [2] 33.5% | [3] 55.5% | [4] 66.7% | [5] 49% | [6] 43.3% | [7] 53.1% | [8] 37.9%

O=c1nc2c(-c3nc4ccccc4s3)n[nH]n2c2sc3c(c12)CCCC3
inactive: [1] 104% | [2] 92.3% | [3] 104% | [4] 93.7% | [5] 97.6% | [6] 89.8% | [7] 105% | [8] 98.8%
